The nature of assay [1]: qHTS assay to identify small molecule agonists of the vitamin D receptor (VDR) signaling pathway - cell viability counter screen (AID 743224). Note: series mostly up to about 63 µM; nearly all actives have a fitted effect of over 50% in size. The method, boiled down: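 VDR-bla cells were preincubated 4 h at 37C/5% CO2, then exposed to compounds for 16 h. After the 2 h room-temperature bla FRET read, CellTiter-Glo was added to the same wells and luminescence read after 30 min.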
On the technique in general: Quantitative high-throughput screening tests each substance at several concentrations.

Assay [2] can be described thus: qHTS assay to identify small molecule antagonists of the vitamin D receptor (VDR) signaling pathway - cell viability counter screen (AID 743225). Note: nearly all actives have a fitted effect of over 50% in size. The method in brief: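 Cytotoxicity toward the VDR-bla HEK 293T line was scored by ATP-based CellTiter-Glo luminescence, read in the wells already used for the beta-lactamase readout after 16 h compound treatment under 3 nM 1-alpha,25-dihydroxyvitamin D3 stimulation.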

Assay [3] is described as follows: qHTS assay to identify small molecule agonists of the NFkB signaling pathway (AID 1159509; active = well fitted curve in the direction sought with a large enough effect in the signal ratio in the repeat runs, not every such curve was filed as active; the % refers to the signal ratio; note: series mostly up to about 61 µM). The method, boiled down: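 ME-180 NFkB-bla, 2,000 cells/well, overnight plating; cpd pinned in DMSO, 5 h 37 C; B/G FRET substrate 1.5 h RT; ex 405, em 460/530 nm.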
The nature of assay [4]: qHTS assay to identify small molecule agonists of the NFkB signaling pathway - cell viability counter screen (AID 1159515; calls by dose curve; note: series mostly up to about 61 µM; nearly all actives have a fitted effect of over 55% in size). The method, boiled down: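 NFkB-bla ME-180 cells, 2,000/well, were plated overnight at 37 C, 5% CO2, then exposed to compounds in DMSO for 5 hr. After the bla FRET read, CellTiter-Glo was added to the same wells; luminescence was read after 30 min at room temperature.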

Assay [5] in a line: qHTS assay to identify small molecule agonists of the endoplasmic reticulum stress response signaling pathway (AID 1159516; active = well fitted activation curve with a large enough effect in the signal ratio in the repeat runs, not every such curve was filed as active; the % refers to the signal ratio). The method in brief:
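CellSensor ESRE-bla HeLa cells, carrying a beta-lactamase reporter driven by the ER stress response element, were plated overnight and exposed to compounds for 5 hr at 37 C. Reporter activity was read as FRET substrate fluorescence after 2 hr at room temperature.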

Assay [6] in a line: qHTS assay to identify small molecule agonists of the endoplasmic reticulum stress response signaling pathway - cell viability counter screen (AID 1159517; calls by dose curve; note: series mostly up to about 61 µM; nearly all actives have a fitted effect of over 50% in size). The method, boiled down: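 CellTiter-Glo was added to wells already read for beta-lactamase FRET, and luminescence was recorded 30 min later. Cells: ESRE-bla HeLa, 1,500 per well, compound exposure 5 hr at 37 C.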
A short description of assay [7]: qHTS assay to identify small molecule antagonists of the retinoid-related orphan receptor gamma (ROR-gamma) signaling pathway - cell viability counter screen (AID 1159520). Note: nearly all actives have a fitted effect of over 50% in size. The method in brief:
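Tet-on ROR gamma CHO cells (1,000/well) were plated 4 hr, given compounds in DMSO for 2 hr at 37 C, then induced with 1 uM final doxycycline for 16 hr. Viability was read as ATP by CellTiter-Glo luminescence after 30 min.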

Assay [8] addresses Nuclear receptor ROR-gamma (Homo sapiens) (UniProt P51449). In words: qHTS assay to identify small molecule antagonists of the retinoid-related orphan receptor gamma (ROR-gamma) signaling pathway (AID 1159521). The method, boiled down: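 Readout: ONE-Glo luciferase luminescence, 30 min at room temperature. System: Tet-on RORγ CHO, RORE-LUC. Sequence: compound 2 h, doxycycline 1 uM final, 16 h at 37 C.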

The nature of assay [9]: qHTS assay to identify small molecule agonists of the AP-1 signaling pathway - cell viability counter screen (AID 1159525; calls by dose curve; note: nearly all actives have a fitted effect of over 55% in size). The method in brief: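 ME-180 AP-1-bla, 2500 cells/well, Opti-MEM + 0.5% dialyzed FBS; overnight 37 °C; cpd 15-pt titration, 5 h 37 °C; CellTiter-Glo 30 min RT; luminescence read; normalised to TOAB and DMSO controls.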
Assay [10] in a line: qHTS assay to identify small molecule agonists of the AP-1 signaling pathway (AID 1159526; calls by dose curve).
A short description of assay [11]: qHTS assay to identify small molecule agonists of the RXR signaling pathway - cell viability counter screen (AID 1159529). The method, boiled down:
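Tox21 10K compounds were tested for cytotoxicity against GeneBLAzer RXR-alpha HEK 293T cells grown in 2% charcoal-stripped FBS. Exposure lasted 16 hr at 37 C, 5% CO2; viability read by CellTiter-Glo luminescence.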

The nature of assay [12]: qHTS assay to identify small molecule antagonists of the retinoid acid receptor (RAR) signaling pathway - cell viability counter screen (AID 1159551). Note: nearly all actives have a fitted effect of over 35% in size. The method, boiled down: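 C3RL4 cells were seeded overnight at 37 C, then treated with compounds plus 1 uM (final) retinol for 6 h at 37 C. Viability was read as ATP by CellTiter-Glo luminescence after 30 min at room temperature.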

Assay [13] can be described thus: qHTS assay to identify small molecule antagonists of the retinoic acid receptor (RAR) signaling pathway (AID 1159552; note: nearly all actives have a fitted effect of over 50% in size). The method, boiled down:
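Overnight-plated C3RL4 reporter cells get compound, then retinol to 1 uM final; plates sit 6 hr at 37 C, 5% CO2. A luciferase reagent is added and light output recorded after 30 min at room temperature.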

The nature of assay [14]: qHTS assay to identify small molecule agonists of the retinoic acid receptor (RAR) signaling pathway (AID 1159553). Note: potency is the fitted concentration of half-maximal effect. The method in brief:
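C3RL4 cells carrying a RARE luciferase reporter were plated overnight at 37 C, then exposed to compounds in DMSO for 6 hr at 37 C and 5% CO2. Luminescence was read 30 min after luciferase reagent addition at room temperature.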

Assay [15] addresses Retinoic acid receptor RXR-alpha (Homo sapiens) (UniProt P19793). In words: qHTS assay to identify small molecule agonists of the RXR signaling pathway (AID 1159527; calls by dose curve; note: nearly all actives have a fitted effect of over 35% in size). The method, boiled down:
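Reporter activation is measured as beta-lactamase activity via FRET substrate cleavage (emission 460/530 nm) in HEK 293T cells expressing an RXR-alpha-driven bla construct, following 16 hr compound exposure at 37 C.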

For 12 molecules, outcome and Potency results are on record in PubChem BioAssay (Tox21).

Records with an inconclusive call do not appear. The source made the active and inactive calls. Unless noted, calls come from the whole dose curve; as a rule, active = well fitted curve in the direction sought with a large enough effect in the repeat runs; inconclusive = weak or mixed curves; inactive = no such curve, though single readings can be large; an effect the other way counts as inactive or inconclusive.

Sequence of Retinoic acid receptor RXR-alpha (Homo sapiens) (P19793 whole entry, looked up): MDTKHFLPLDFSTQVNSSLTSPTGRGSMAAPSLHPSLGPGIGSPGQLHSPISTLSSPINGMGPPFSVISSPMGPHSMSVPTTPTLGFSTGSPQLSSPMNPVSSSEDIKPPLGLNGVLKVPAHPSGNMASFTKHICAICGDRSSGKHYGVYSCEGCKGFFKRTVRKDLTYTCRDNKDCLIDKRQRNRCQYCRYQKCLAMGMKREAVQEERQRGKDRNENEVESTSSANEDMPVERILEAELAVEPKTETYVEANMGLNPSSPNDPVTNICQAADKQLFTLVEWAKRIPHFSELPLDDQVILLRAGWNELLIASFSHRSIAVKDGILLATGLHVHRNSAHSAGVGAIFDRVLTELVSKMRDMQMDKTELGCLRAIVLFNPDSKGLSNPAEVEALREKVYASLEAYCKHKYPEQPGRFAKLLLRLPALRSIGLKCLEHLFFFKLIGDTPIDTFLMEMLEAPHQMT

In the case of `Cc1nc(-c2ccc(OCC(C)C)c(C#N)c2)sc1C(=O)O`, the molecule was classed as inactive in assay [1], in assay [2], in [3], in assay [4], in [5] and in [6]. Moreover, the outcome in assay [9] and in [12] was inactive. For the same molecule, the Potency entry in assay [7], in assay [8], in assay [10], in [11] and in assay [13] was “inactive” throughout. Also, the Potency in assay [14] is 0.0944 µM (active).
As for `CC(C)(O)Cc1ccccc1`, the molecule was classed as inactive in assay [1], in assay [2], in [3], in assay [4], in assay [5] and in assay [6]. Moreover, the molecule was classed as inactive in assay [9] and in [12]. The Potency result in assay [7], in assay [8], in assay [10], in assay [13] and in assay [14] was “inactive” each time.
Consider `NC(=O)c1ncn([C@@H]2O[C@H](CO)[C@@H](O)[C@H]2O)c1N`, for which the molecule was called inactive in assay [1], in [2], in assay [3], in assay [4], in [5] and in assay [6]. In addition, in assay [9], the call was inactive. For the same molecule, the Potency result in assay [7], in [10], in [15], in assay [11], in [13] and in assay [14] was “inactive” throughout.
As to `c1ccc(SCCSc2ccccc2)cc1`, the molecule was called inactive in assay [1], in [2], in assay [3], in assay [4], in assay [5] and in assay [6]. Moreover, the result in assay [9] was inactive. In addition, the Potency entry in assay [7], in [8], in [10], in assay [11] and in [13] was “inactive” throughout. Further, in [14], the Potency was 6.06 µM (active).
In the case of `C/C=C1\C(=O)C[C@H]2[C@@H]3CCC4=CC(=O)CC[C@]4(C)[C@H]3CC[C@]12C`, the result in assay [1], in assay [3], in assay [4], in assay [5], in assay [6] and in assay [9] was inactive. The result in assay [12] was inactive. Also, the Potency entry in assay [7], in assay [10], in [15] and in assay [11] was “inactive” each time.
As for `CCC(C(=O)NC(N)=O)c1ccccc1` (stereo unspecified), the result in [1], in [3], in [4], in assay [5], in assay [6] and in assay [9] was inactive. Further, in assay [12], the molecule was classed as inactive. Also, the Potency result in assay [7], in [10], in [15] and in [11] was “inactive” throughout.
With `C#CC(O)C(CC)CCCC` (stereo unspecified), the call in [1], in assay [2], in assay [3], in [4], in [5] and in assay [6] was inactive. For the same molecule, the molecule was classed as inactive in assay [9]. For the same molecule, the Potency result in [7], in assay [10], in assay [15] and in [11] was “inactive” each time.
As to `COc1cccc(Br)c1`, the molecule was called inactive in assay [1], in [3], in assay [4], in [5], in assay [6] and in [9]. Moreover, the Potency entry in [7], in assay [10], in assay [15] and in [11] was “inactive” in each case.
Turning to `CC(C)CCCC(C)NCCC(C)C` (stereo unspecified), the outcome in assay [1], in assay [2], in assay [3], in assay [4], in assay [5] and in assay [6] was inactive. Besides, the molecule was classed as inactive in [9] and in assay [12]. Besides, the Potency result in assay [7], in [10] and in assay [15] was “inactive” each time.
On to `CCCC=O`, for which the call in assay [1], in assay [2], in assay [3], in [4], in [5] and in assay [6] was inactive. Also, the molecule was classed as inactive in assay [9] and in [12]. The Potency result in [7], in assay [8], in assay [10], in assay [13] and in assay [14] was “inactive” in each case.
With `C=CCSCC1Nc2cc(Cl)c(S(N)(=O)=O)cc2S(=O)(=O)N1` (stereo unspecified), the outcome in [1], in assay [2], in assay [3], in assay [4], in assay [5] and in assay [6] was inactive. Also, the molecule was called inactive in assay [9] and in assay [12]. Besides, the Potency result in assay [7], in [10], in assay [15] and in assay [11] was “inactive” each time.
Turning to `C1=C\CC/C=C\CC/C=C\CC/1`, the call in [1], in assay [2], in assay [3], in assay [4], in assay [5] and in assay [6] was inactive. Moreover, the molecule was classed as inactive in assay [9] and in assay [12]. In addition, the Potency result in assay [7], in assay [8], in assay [10], in assay [11], in assay [13] and in assay [14] was “inactive” in each case.
